Laboratory results: PubChem BioAssay (NCATS)
Results filed as inconclusive are left out. Active and inactive are the calls of the source. Calls follow the shape of the dose curve; as a rule, active = well fitted cell-killing curve with a large enough effect; inconclusive = small, poorly fitted or top-dose-only effect; inactive = no such curve, though single readings can be large or run the other way.

Assay: qHTS of pediatric cancer cell lines to identify multiple opportunities for drug repurposing: Primary screen for NB1643 cells (AID 1347099); also: nearly all actives have a fitted effect of over 50% in size
Conditions: NB1643 neuroblastoma viability, CellTiter-Glo luminescence, 48 h; series mostly up to 46 µM; activity change, negative = cytotoxic: at the top concentration
Text: Drug repurposing or repositioning has been offered as a strategy for drug development in oncology programs. This approach has special potential for childhood cancers and other rare or orphan diseases, where the expected return on new drug development has been a disincentive to pharmaceuticals. […] In this project we exploit the poly-pharmacology of drugs to discover new indications via phenotypic screening of a panel of 19 well-characterized cell lines derived from solid tumors seen in children and adolescents. The goal is to identify approved drugs with previously unrecognized anticancer properties that has the potential to reveal new mechanisms and biological processes involved in carcinogenesis or drug resistance. We employed a titration-based paradigm (quantitative high-throughput screening or qHTS), where all compounds were tested at multiple concentrations for their effect on cell viability. Concentration-response curves (CRCs) were derived directly from the primary screen, and both potency and efficacy values were used to identify compounds with robust bioactivity profiles. We screened the NIH Chemical Genomics Center (NCGC) Pharmaceutical Collection (NPC) and Mechanism Interrogation Plate (MIPE) small molecule collections of approved and investigational compounds against these cell lines; and measured metabolically active cells after 48 hours of compound treatment as a proxy for cell viability. […] Assay Submitter: Nathalia J. Martinez, National Center for Advancing Translational Sciences, National Institutes of Health, Rockville, MD, USA; email: natalia.martinez@nih.gov Shen, M et al. Quantitative high-throughput phenotypic screening of pediatric cancer cell lines identifies multiple opportunities for drug repurposing. Oncotarget 2017 Dec 19;9(4):4758-4772. PMID 29435139.
The cells were obtained from University of North Carolina (UNC), Pediatric Preclinical Testing Program (PPT), and Coriell Institute (CI). qHTS cell viability assay: Cells were assayed in growth media at a density of 500-1,000 cells/well. Five microliters of cells were dispensed into 1,536-well, white, solid-bottom, TC-treated plates (Greiner Bio One) using a multidrop dispenser and incubated at 37 degrees C, 5% CO2, under a humidified atmosphere for 5 hours. Twenty-three nanoliters of compounds and controls (neutral control DMSO or positive control bortezomib at final concentration of 2.3 µM) were subsequently transferred by Kalypsys pintool. For primary screens, the MIPE collection was tested at 11-point dilutions (final concentrations range from 0.78 nM to 46 µM) and the NPC collection at 8-point dilutions (final concentrations range from 0.59 nM to 46 µM). Compounds tested in follow-up screens were assayed at 11-point dilutions. Cells were incubated for 48 hours, followed by addition of 3 µL of CellTiter-Glo (Promega). After a 15 min incubation at room temperature, samples were analyzed for luminescence intensity using a ViewLux High-throughput CCD imager equipped with clear filters.
Potency is read from the fitted curve at half-maximal effect.

Row | Structure (SMILES) | activity change, negative = cytotoxic | Potency
1 | COP(=S)(OC)Oc1ccc(Sc2ccc(OP(=S)(OC)OC)cc2)cc1 | 14.1% (inactive) | –
2 | C[C@]12CC[C@H](O)CC1=CC[C@@H]1[C@@H]2CC[C@]2(C)C(=O)CC[C@@H]12 | 4.48% (inactive) | –
3 | COCC(=O)N(c1c(C)cccc1C)C(C)C(=O)OC (stereo not given) | 0% (inactive) | –
4 | CCC1(c2cccc(O)c2)CCCCN(C)C1 (stereo not given) | -11.7% (inactive) | –
5 | Oc1c(Br)cc(Br)cc1Br | 20.7% (inactive) | –
6 | COc1ccc2[nH]cc(CCN(C(C)C)C(C)C)c2c1 | -11.8% [at 92.7 µM] (inactive) | –
7 | N#Cc1nn(-c2c(Cl)cc(C(F)(F)F)cc2Cl)c(N)c1S(=O)C(F)(F)F (stereo not given) | -13.1% (inactive) | –
8 | C[C@@H]1CN(C2CCC(C#N)(c3ccc(F)cc3)CC2)CC[C@]1(C(=O)O)c1ccccc1 (stereo not given in full) | 15.5% (inactive) | –
9 | COc1ccc2c(C(=O)c3ccc(Cl)cc3)c(C)n(CC(=O)O)c2c1 | -8.4% (inactive) | –
10 | Sc1ccccc1Cl | 10.7% (inactive) | –
11 | CCOC(=O)C(c1c(O)c2ccccc2oc1=O)c1c(O)c2ccccc2oc1=O | 5.66% (inactive) | –
12 | C#C[C@]1(O)C=C[C@H]2[C@@H]3CCC4=CC(=O)CC[C@@H]4[C@H]3CC[C@@]21CC | -7.08% (inactive) | –
13 | CCOC(=O)C1(c2ccccc2)CCN(CCc2ccc(N)cc2)CC1 | 6.3% (inactive) | –
14 | C[C@]12Cc3nonc3C[C@@H]1CC[C@@H]1[C@@H]2CC[C@@]2(C)[C@H]1CC[C@]2(C)O | -5.53% (inactive) | –
15 | COc1ccc(CN2CCNCC2)c(OC)c1OC | 5.71% (inactive) | –
16 | c1ccc2nc(N3CCNCC3)ccc2c1 | -12.8% (inactive) | –
17 | NC(=O)OCCCc1ccccc1 | 0.483% (inactive) | –
18 | CCC(=O)C(CCN(C)C)(c1ccccc1)c1ccccc1 | 9.55% (inactive) | –
19 | O=C(O)CCCCCCNC1c2ccccc2CCc2ccccc21 | 7.72% (inactive) | –
20 | CC[C@H]1C[C@H]2[C@@H]3CCC4=CC(=O)CC[C@@H]4[C@H]3CC[C@]2(C)[C@H]1O | -8.51% (inactive) | –

Row | Structure (SMILES) | activity change, negative = cytotoxic | Potency
21 | COC(=O)C1=CCCN(C)C1 | – | inactive
22 | Cc1ncc2n1-c1ccc(Cl)cc1C(c1ccccc1F)=NC2 | -9.85% (inactive) | –
23 | CCN(Cc1ccc(Cl)nc1)/C(=C/[N+](=O)[O-])NC | 17% (inactive) | –
24 | CCc1cc(OC)c(C[C@H](C)N)cc1OC | 0% [at 92.7 µM] (inactive) | –
25 | CCc1ccc(C2CCNCC2)cc1 | -2.11% (inactive) | –
26 | Oc1ccc2[nH]cc(CCCCN3CC=C(c4ccccc4)CC3)c2c1 | 0% (inactive) | –
27 | OC(c1ccccc1)(c1ccccc1)C1CCNCC1 | 16.3% (inactive) | –
28 | CC(Cc1ccc2c(c1)OCO2)NO (stereo not given) | -7.43% [at 92.7 µM] (inactive) | –
29 | CC(C)(C)OC(=O)c1ncn2c1[C@@H]1CCCN1C(=O)c1c(Br)cccc1-2 | 8.44% (inactive) | –
30 | CN1[C@@H]2CC[C@H]1CC(OC(=O)c1cc(Cl)cc(Cl)c1)C2 (stereo not given in full) | – | 1 nM (active)
31 | Oc1ccc([C@H]2CNCc3c2ccc(O)c3O)cc1O | -12.1% (inactive) | –
32 | CN1C[C@@H](NS(=O)(=O)N(C)C)C[C@@H]2c3cccc4c3c(cn4C)C[C@H]21 | 9.71% (inactive) | –
33 | CCCCCCCCC(=O)NCc1ccc(O)c(OC)c1 | – | 1 nM (active)
34 | OC(O)C(Cl)(Cl)Cl | 14.1% (inactive) | –
35 | CCOC(C(=O)OCCN(C)C)(c1ccccc1)c1ccccc1 | 11% (inactive) | –
36 | Cc1ccc([N+](=O)[O-])[c]2c1[O][Hg]2 | – | 596 nM (active)
37 | C[C@@H]1O[C@@H](O[C@@H]2C=C3CC[C@@H]4[C@H](CC[C@]5(C)[C@@H](c6ccc(=O)oc6)CC[C@]45O)[C@@]3(C)CC2)[C@H](O)[C@H](O)[C@H]1O | – | 6.7 nM (active)
38 | CC(C)=CCN1CC[C@@]2(C)c3cc(O)ccc3C[C@@H]1[C@@H]2C | -9.32% [at 92.7 µM] (inactive) | –
39 | O=C(N[C@H]1N=C(c2ccccc2F)c2cccc3c2N(CC3)C1=O)c1cc2ccccc2[nH]1 | 15.4% (inactive) | –
40 | NCc1cccnc1 | 14.8% (inactive) | –
